Experimental data as given in PubChem BioAssay (NCATS).
Activity calls are given as the source filed them. The rule behind the calls is not given here.

What follows are compounds tested on HIV-1 nucleocapsid protein NCp7 (binding to TG oligonucleotide) (assay: HIV Nucleocapsid (AID 346;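 note: potency is for inhibitors that block NC binding and lower polarization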)). Details: HIV-1 NC / fluorescein-TGTGTGTG probe, fluorescence polarization.
Procedure, shortened: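 Fluorescence polarization binding of 100 nM HIV-1 NC to 10 nM fluorescein-labelled TG4xF oligonucleotide. Buffer was Hepes pH 7.5 with 250mM NaCl, 1uM ZnCl2, TCEP and 2-mercaptoethanol. Compounds were incubated 1 hr at room temperature before the read.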
Potency is the fitted concentration of half-maximal effect.

| SMILES | Potency |
| --- | --- |
| Cc1cccc(CNc2ncncc2-c2ccc3c(c2)OCO3)c1 | > 20 µM (inactive) |
| c1ccc2c(Nc3ccncc3)nc(-c3ccc4c(c3)OCO4)nc2c1 | > 20 µM (inactive) |
| O=C(Nc1cccc(F)c1)N1CC[C@@]2(CCCN(C(=O)c3cc(C(F)(F)F)cc(C(F)(F)F)c3)C2)C1 | > 20 µM (inactive) |
| O=c1c(-c2ccc(F)cc2)nc2cncnc2n1-c1ccccc1 | > 20 µM (inactive) |
| c1ccc2c(NC3CCNCC3)nc(-c3ccoc3)nc2c1 | > 20 µM (inactive) |
| COc1ccc2[nH]cc(CCNc3ncnc4ccc(-c5ccoc5)cc34)c2c1 | > 20 µM (inactive) |
| CN1CCN(c2ncc3ncc(=O)n(Cc4ccc(F)cc4)c3n2)CC1 | > 20 µM (inactive) |
| CCNc1ncc2nc(-c3cccs3)c(=O)n(CCc3ccccc3)c2n1 | > 20 µM (inactive) |
| Cc1cccc(CNc2cc(-c3ccccc3C)ncn2)c1 | > 20 µM (inactive) |
| COc1ccccc1CN1CCC2(CC1)CCN(C(=O)c1csnn1)CC2 | > 20 µM (inactive) |
| Cc1cccc(CNc2ncnc3ccc(-c4ccccc4CN(C)C)cc23)c1 | > 20 µM (inactive) |
| COc1ccccc1CCn1c(=O)c(-c2cn(C)c3ccccc23)nc2cncnc21 | > 4 µM (inactive) |
| COc1ccc(-n2c(=O)c(C)nc3cnc(Nc4cccc(OC)c4)nc32)cc1 | > 20 µM (inactive) |
| COc1cccc(-c2ccc3ncnc(N4CCN(C)CC4)c3c2)c1 | > 20 µM (inactive) |
| CC(=O)NCCNc1ncnc2ccc(-c3cccc(NS(C)(=O)=O)c3)cc12 | > 20 µM (inactive) |
| COc1ccccc1CCn1c(=O)c(-c2cccs2)nc2cncnc21 | > 20 µM (inactive) |
| O=C(c1csnn1)N1CCC2(CC1)CCN(c1cccc(-c3ccccc3)c1)CC2 | > 20 µM (inactive) |
| CN1CCN(c2ncc3nc(-c4ccccc4)c(=O)n(Cc4ccc(F)cc4)c3n2)CC1 | > 20 µM (inactive) |
| O=c1c(-c2ccc(Cl)cc2)nc2cnc(N3CCNCC3)nc2n1Cc1ccc(F)cc1 | > 20 µM (inactive) |
| COC(=O)N1CCC2(CC1)CN(c1cccc(-c3ccccc3)c1)C2 | > 20 µM (inactive) |

| SMILES | Potency |
| --- | --- |
| COc1cccc(Cn2c(=O)c(-c3cn(C)c4ccccc34)nc3cnc(N4CCOCC4)nc32)c1 | > 20 µM (inactive) |
| Cn1c(=O)c(-c2ccc(F)c(F)c2)nc2cncnc21 | > 4 µM (inactive) |
| Cc1cnc(CNc2ncncc2-c2ccoc2)cn1 | > 20 µM (inactive) |
| COc1ccc(-n2c(=O)c(CCc3ccccc3)nc3cnc(N(C)C)nc32)cc1 | > 20 µM (inactive) |
| CNc1ncnc2ccc(-c3ccc4c(c3)OCO4)cc12 | > 20 µM (inactive) |
| Cc1cnc(CNc2ccnc(-c3cccc(NS(C)(=O)=O)c3)n2)cn1 | > 20 µM (inactive) |
| c1ccc(C(c2ccccc2)N2CC[C@@]3(CCCNC3)C2)cc1 | > 20 µM (inactive) |
| Cc1noc(C)c1-c1nccc(NCc2ccccc2)n1 | > 20 µM (inactive) |
| COCCNc1nc(-c2ccoc2)nc2ccccc12 | > 20 µM (inactive) |
| CN1CCN(c2ncc3nc(-c4cccs4)c(=O)n(CCC#N)c3n2)CC1 | 15.3 µM (inactive) |
| Cc1ccccc1-c1cc(NCc2ccccc2)ncn1 | > 20 µM (inactive) |
| COc1ccccc1CN1CC[C@@]2(CCCN(C(=O)c3cnccn3)C2)C1 | > 20 µM (inactive) |
| CC(C)CN1CC2(CCN(C(=O)c3ccco3)CC2)C1 | > 20 µM (inactive) |
| Cc1ccccc1-c1nc(N(C)Cc2ccco2)c2ccccc2n1 | > 20 µM (inactive) |
| Cn1c(=O)c(-c2ccc(Cl)cc2)nc2cnc(Oc3cccc(Cl)c3)nc21 | > 20 µM (inactive) |
| COc1ccccc1CNc1ncnc2ccc(-c3cccnc3)cc12 | > 20 µM (inactive) |
| COc1ccc(-n2c(=O)c(-c3cc(F)cc(F)c3)nc3cnc(N(C)C)nc32)cc1 | > 20 µM (inactive) |
| COc1ccc(NC(=O)N2CC3(CCN(C(=O)c4cc(C(F)(F)F)cc(C(F)(F)F)c4)CC3)C2)cc1 | > 20 µM (inactive) |
| O=S(=O)(c1ccccc1)N1CCC2(CCN(c3ccc(-c4ccccc4)cc3)CC2)CC1 | > 20 µM (inactive) |
| O=C(c1csnn1)N1CCC[C@@]2(CCN(c3ccccc3)C2)C1 | > 20 µM (inactive) |
